Test results taken from the supplement of paper PMC10037445.
The full ranking holds about 2,900 compounds; the median of “NF-kB SEAP reporter activity, fold change vs agonist alone” is about 0.99, and the highest 2% start at about 2.6. What follows is part of a selection rich in the highest values, with near analogues and random picks from the rest.

What was measured:
RAW-Dual [1] = assay: NF-kB SEAP reporter activity, fold change vs agonist alone; higher = enhanced NF-kB activity
Summary of the method: (§1)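 After 50 nL of library stock was delivered by pin tool to RAW-Dual macrophages (50,000 cells/well, DMEM, 384-well plates), a PRR agonist was added 1 h later and the plates were kept at 37 °C, 5% CO2. Twenty hours later, IRF was read from supernatant by QuantiLuc luminescence and NF-κB by QuantiBlue absorbance at 620 nm. Reporter activity is stated as fold change over agonist-alone wells. Wells with IncuCyte confluency under 70% of agonist controls in both mask sets were counted as cytotoxic.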

RAW-Dual [2] = assay: NF-kB SEAP reporter activity, fold change vs agonist alone; cytotoxicity flag (confluency mask): not cytotoxic; higher = enhanced NF-kB activity
Summary of the method: as §1

RAW-Dual [3] = assay: NF-kB SEAP reporter activity, fold change vs agonist alone; cytotoxicity flag (confluency mask): cytotoxic (confluency <70% of control); higher = enhanced NF-kB activity
Summary of the method: as §1

[4] = library stock concentration (final ~1000-fold dilution): 10 mM water, cytotoxicity flag (confluency mask): not cytotoxic, agonist: Imiquimod (TLR7) […]
[5] = library stock concentration (final ~1000-fold dilution): 10 mM water, cytotoxicity flag (confluency mask): not cytotoxic, agonist: MPLA (TLR4) […]
[6] = agonist: ODN 1826 (TLR9) 0.5 ug/mL
[7] = agonist: Pam2CSK4 (TLR2/6) 0.1 ug/mL
[8] = agonist: Pam3CSK4 (TLR2/1) 0.1 ug/mL
[9] = library stock concentration (final ~1000-fold dilution): 10 mM, cytotoxicity flag (confluency mask): not cytotoxic, agonist: Imiquimod (TLR7) […]
[10] = library stock concentration (final ~1000-fold dilution): 10 mM, cytotoxicity flag (confluency mask): not cytotoxic, agonist: MPLA (TLR4) […]

SMILES: CC(C)(C)N.CCCC(NC(C)C(=O)N1C(C(=O)O)CC2CCCCC21)C(=O)OCC (stereo unspecified)
- NF-kB SEAP reporter activity (RAW-Dual [1]; [4]): 0.909
- NF-kB SEAP reporter activity (RAW-Dual [1]; [5]): 1.04

SMILES: CC(C)(C)N.CCCC(NC(C)C(=O)N1C(C(=O)O)CC2CCCCC21)C(=O)OCC (stereo unspecified) (library stock concentration (final ~1000-fold dilution): 10 mM water)
- NF-kB SEAP reporter activity (RAW-Dual [2]; agonist: LPS (TLR4) 0.1 ug/mL): 1.05
- NF-kB SEAP reporter activity (RAW-Dual [2]; [6]): 1.13
- NF-kB SEAP reporter activity (RAW-Dual [2]; [7]): 1.17
- NF-kB SEAP reporter activity (RAW-Dual [2]; [8]): 1.02

SMILES: CC(C)(C)Cn1c(N)nc2ccc(-c3[nH]c(C(C)(C)C)nc3-c3ccc(F)cc3)nc21.CS(=O)(=O)O.CS(=O)(=O)O (library stock concentration (final ~1000-fold dilution): 10 mM water)
- NF-kB SEAP reporter activity (RAW-Dual [2]; agonist: LPS (TLR4) 0.1 ug/mL): 1.03
- NF-kB SEAP reporter activity (RAW-Dual [2]; [6]): 0.512
- NF-kB SEAP reporter activity (RAW-Dual [2]; [7]): 0.242
- NF-kB SEAP reporter activity (RAW-Dual [2]; [8]): 0.506

SMILES: CC(C)(C)Cn1c(N)nc2ccc(-c3[nH]c(C(C)(C)C)nc3-c3ccc(F)cc3)nc21.CS(=O)(=O)O.CS(=O)(=O)O
- NF-kB SEAP reporter activity (RAW-Dual [1]; [4]): 0.303
- NF-kB SEAP reporter activity (RAW-Dual [1]; [5]): 0.892

SMILES: C1=CCOCc2cc(ccc2OCCN2CCCC2)Nc2nccc(n2)-c2cccc(c2)COC1
- NF-kB SEAP reporter activity (RAW-Dual [1]; library stock concentration (final ~1000-fold dilution): 10 mM, cytotoxicity flag (confluency mask): cytotoxic (confluency <70% of control), agonist: Imiquimod (TLR7) […]): 1.52
- NF-kB SEAP reporter activity (RAW-Dual [1]; library stock concentration (final ~1000-fold dilution): 10 mM, cytotoxicity flag (confluency mask): cytotoxic (confluency <70% of control), agonist: MPLA (TLR4) […]): 0.838

SMILES: C1=CCOCc2cc(ccc2OCCN2CCCC2)Nc2nccc(n2)-c2cccc(c2)COC1 (library stock concentration (final ~1000-fold dilution): 10 mM)
- NF-kB SEAP reporter activity (RAW-Dual [3]; agonist: LPS (TLR4) 0.1 ug/mL): 0.498
- NF-kB SEAP reporter activity (RAW-Dual [3]; [6]): 0.245
- NF-kB SEAP reporter activity (RAW-Dual [3]; [7]): 0.176
- NF-kB SEAP reporter activity (RAW-Dual [3]; [8]): 0.256

SMILES: CC(C)n1cc(-c2ccc3c(c2)N(C)CC3)c2c(NS(=O)(=O)c3ccn(C)n3)ccnc21 (library stock concentration (final ~1000-fold dilution): 10 mM)
- NF-kB SEAP reporter activity (RAW-Dual [2]; agonist: LPS (TLR4) 0.1 ug/mL): 1.25
- NF-kB SEAP reporter activity (RAW-Dual [2]; [6]): 1.12
- NF-kB SEAP reporter activity (RAW-Dual [2]; [7]): 1.14
- NF-kB SEAP reporter activity (RAW-Dual [2]; [8]): 1.07

SMILES: CC(C)n1cc(-c2ccc3c(c2)N(C)CC3)c2c(NS(=O)(=O)c3ccn(C)n3)ccnc21
- NF-kB SEAP reporter activity (RAW-Dual [1]; [9]): 0.948
- NF-kB SEAP reporter activity (RAW-Dual [1]; [10]): 1.02

SMILES: O=C1c2c(O)cc(O)cc2OC(c2cc(O)c(O)c(O)c2)C1O (stereo unspecified)
- NF-kB SEAP reporter activity (RAW-Dual [1]; [9]): 0.946
- NF-kB SEAP reporter activity (RAW-Dual [1]; [10]): 1.07

SMILES: O=C1c2c(O)cc(O)cc2OC(c2cc(O)c(O)c(O)c2)C1O (stereo unspecified) (library stock concentration (final ~1000-fold dilution): 10 mM)
- NF-kB SEAP reporter activity (RAW-Dual [2]; agonist: LPS (TLR4) 0.1 ug/mL): 0.954
- NF-kB SEAP reporter activity (RAW-Dual [2]; [6]): 1.02
- NF-kB SEAP reporter activity (RAW-Dual [2]; [7]): 0.798
- NF-kB SEAP reporter activity (RAW-Dual [2]; [8]): 0.657

SMILES: CC(C)(C)NC(=O)c1cncn1C1CCN(c2ccc(-c3nnc(C(F)(F)F)o3)cn2)CC1
- NF-kB SEAP reporter activity (RAW-Dual [1]; [9]): 1.87
- NF-kB SEAP reporter activity (RAW-Dual [1]; [10]): 2.37

SMILES: CC(C)(C)NC(=O)c1cncn1C1CCN(c2ccc(-c3nnc(C(F)(F)F)o3)cn2)CC1 (library stock concentration (final ~1000-fold dilution): 10 mM)
- NF-kB SEAP reporter activity (RAW-Dual [2]; agonist: LPS (TLR4) 0.1 ug/mL): 6.27
- NF-kB SEAP reporter activity (RAW-Dual [2]; [6]): 3.15
- NF-kB SEAP reporter activity (RAW-Dual [2]; [7]): 1.66
- NF-kB SEAP reporter activity (RAW-Dual [2]; [8]): 2.84

SMILES: CC1(C)CCC2(C(=O)O)CCC3(C)C(=CCC4C5(C)CCC(=O)C(C)(C)C5CCC43C)C2C1 (stereo unspecified) (library stock concentration (final ~1000-fold dilution): 10 mM)
- NF-kB SEAP reporter activity (RAW-Dual [2]; agonist: LPS (TLR4) 0.1 ug/mL): 0.91
- NF-kB SEAP reporter activity (RAW-Dual [2]; [6]): 0.824
- NF-kB SEAP reporter activity (RAW-Dual [2]; [7]): 0.664
- NF-kB SEAP reporter activity (RAW-Dual [2]; [8]): 0.842

SMILES: CC1(C)CCC2(C(=O)O)CCC3(C)C(=CCC4C5(C)CCC(=O)C(C)(C)C5CCC43C)C2C1 (stereo unspecified)
- NF-kB SEAP reporter activity (RAW-Dual [1]; [9]): 0.8
- NF-kB SEAP reporter activity (RAW-Dual [1]; [10]): 1.27

SMILES: CC(=O)N1c2ccc(-c3ccc(C(=O)O)cc3)cc2C(Nc2ccc(Cl)cc2)CC1C (stereo unspecified) (library stock concentration (final ~1000-fold dilution): 10 mM)
- NF-kB SEAP reporter activity (RAW-Dual [2]; agonist: LPS (TLR4) 0.1 ug/mL): 4.2
- NF-kB SEAP reporter activity (RAW-Dual [2]; [6]): 2.49
- NF-kB SEAP reporter activity (RAW-Dual [2]; [7]): 1.06
- NF-kB SEAP reporter activity (RAW-Dual [2]; [8]): 1.85

SMILES: CC(=O)N1c2ccc(-c3ccc(C(=O)O)cc3)cc2C(Nc2ccc(Cl)cc2)CC1C (stereo unspecified)
- NF-kB SEAP reporter activity (RAW-Dual [1]; [9]): 1.56
- NF-kB SEAP reporter activity (RAW-Dual [1]; [10]): 2.37

SMILES: CC(=O)OC12COC1CC(O)C1(C)C(=O)C(O)C3=C(C)C(OC(=O)C(O)C(NC(=O)OC(C)(C)C)c4ccccc4)CC(O)(C(OC(=O)c4ccccc4)C21)C3(C)C.O.O.O (stereo unspecified) (library stock concentration (final ~1000-fold dilution): 10 mM)
- NF-kB SEAP reporter activity (RAW-Dual [2]; agonist: LPS (TLR4) 0.1 ug/mL): 1.26
- NF-kB SEAP reporter activity (RAW-Dual [2]; [6]): 0.91
- NF-kB SEAP reporter activity (RAW-Dual [2]; [7]): 0.697
- NF-kB SEAP reporter activity (RAW-Dual [2]; [8]): 0.713

SMILES: CC(=O)OC12COC1CC(O)C1(C)C(=O)C(O)C3=C(C)C(OC(=O)C(O)C(NC(=O)OC(C)(C)C)c4ccccc4)CC(O)(C(OC(=O)c4ccccc4)C21)C3(C)C.O.O.O (stereo unspecified)
- NF-kB SEAP reporter activity (RAW-Dual [1]; [9]): 1.07
- NF-kB SEAP reporter activity (RAW-Dual [1]; [10]): 1.23

SMILES: CC1OC(OC2C(O)C(OCCc3ccc(O)c(O)c3)OC(CO)C2OC(=O)/C=C/c2ccc(O)c(O)c2)C(O)C(O)C1O (stereo unspecified)
- NF-kB SEAP reporter activity (RAW-Dual [1]; [10]): 1.02

SMILES: CC1OC(OC2C(O)C(OCCc3ccc(O)c(O)c3)OC(CO)C2OC(=O)/C=C/c2ccc(O)c(O)c2)C(O)C(O)C1O (stereo unspecified) (library stock concentration (final ~1000-fold dilution): 10 mM)
- NF-kB SEAP reporter activity (RAW-Dual [2]; agonist: LPS (TLR4) 0.1 ug/mL): 1.21
- NF-kB SEAP reporter activity (RAW-Dual [2]; [6]): 1.05
- NF-kB SEAP reporter activity (RAW-Dual [2]; [7]): 1.03
- NF-kB SEAP reporter activity (RAW-Dual [2]; [8]): 1.11

SMILES: CN1CCCN=C1/C=C/c1cccc(O)c1.O=C(O)c1cc2ccccc2c(Cc2c(O)c(C(=O)O)cc3ccccc23)c1O
- NF-kB SEAP reporter activity (RAW-Dual [1]; [9]): 0.944
- NF-kB SEAP reporter activity (RAW-Dual [1]; [10]): 1.12

SMILES: CN1CCCN=C1/C=C/c1cccc(O)c1.O=C(O)c1cc2ccccc2c(Cc2c(O)c(C(=O)O)cc3ccccc23)c1O (library stock concentration (final ~1000-fold dilution): 10 mM)
- NF-kB SEAP reporter activity (RAW-Dual [2]; agonist: LPS (TLR4) 0.1 ug/mL): 0.973
- NF-kB SEAP reporter activity (RAW-Dual [2]; [6]): 0.993
- NF-kB SEAP reporter activity (RAW-Dual [2]; [7]): 1.01
- NF-kB SEAP reporter activity (RAW-Dual [2]; [8]): 0.594

SMILES: CC(C)N1CCN(Cc2cnc(-c3cc(-c4cccc5[nH]ccc45)cc4[nH]ncc34)o2)CC1 (library stock concentration (final ~1000-fold dilution): 10 mM)
- NF-kB SEAP reporter activity (RAW-Dual [2]; agonist: LPS (TLR4) 0.1 ug/mL): 4.66
- NF-kB SEAP reporter activity (RAW-Dual [2]; [6]): 0.196
- NF-kB SEAP reporter activity (RAW-Dual [2]; [7]): 0.982
- NF-kB SEAP reporter activity (RAW-Dual [2]; [8]): 1.86

SMILES: CC(C)N1CCN(Cc2cnc(-c3cc(-c4cccc5[nH]ccc45)cc4[nH]ncc34)o2)CC1
- NF-kB SEAP reporter activity (RAW-Dual [1]; [9]): 0.519
- NF-kB SEAP reporter activity (RAW-Dual [1]; [10]): 1.83
